Our source for the Potency and activity change, negative = inhibition values is PubChem BioAssay (NCATS).

Results filed as inconclusive are left out. Values without a mark were called inactive. Active and inactive are the calls of the source. The call rests on the fitted dose curve; in most records, active means well fitted inhibition curve with a large enough effect; inconclusive means small, poorly fitted or top-dose-only effect; inactive means no such curve, though single readings can be large or run the other way.
On the % scale 0 is the no-effect control and ±100 the full control effect; potency means the concentration at half of the fitted maximal effect.

The target in this experiment is Cytochrome P450 3A4 (Homo sapiens) (UniProt P08684). Put plainly: qHTS Assay for Inhibitors and Substrates of Cytochrome P450 3A4 (AID 884). Further: nearly all actives have a fitted effect of over 50% in size. Particulars: recombinant CYP3A4, Luciferin-PPXE luminescence; series mostly up to 57.1 µM. On the procedure: NIH Molecular Libraries Screening Centers Network [MLSCN]
Sequence of Cytochrome P450 3A4 (Homo sapiens) (P08684 whole entry, looked up): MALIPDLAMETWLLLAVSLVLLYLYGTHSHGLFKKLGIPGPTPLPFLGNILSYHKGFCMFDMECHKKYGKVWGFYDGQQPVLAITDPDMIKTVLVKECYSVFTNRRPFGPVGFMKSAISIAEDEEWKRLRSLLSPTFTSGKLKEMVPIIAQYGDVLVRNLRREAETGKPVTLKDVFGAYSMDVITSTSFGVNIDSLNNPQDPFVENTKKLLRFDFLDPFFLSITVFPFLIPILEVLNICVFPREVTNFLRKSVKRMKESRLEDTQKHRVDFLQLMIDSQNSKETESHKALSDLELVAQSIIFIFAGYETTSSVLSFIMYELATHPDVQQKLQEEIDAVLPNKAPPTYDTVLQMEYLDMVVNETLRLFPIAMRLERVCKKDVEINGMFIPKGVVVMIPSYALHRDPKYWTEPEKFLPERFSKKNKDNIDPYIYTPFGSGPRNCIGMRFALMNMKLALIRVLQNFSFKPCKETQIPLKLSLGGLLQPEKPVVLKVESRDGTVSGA
NIH Chemical Genomics Center [NCGC]
The P450 gene superfamily is involved in the metabolism and clearance of xenobiotics. This assay used human CYP3A4 to measure the dealkylation of luciferin-6' phenylpiperazinylyl (Luciferin-PPXE; […]) to luciferin. The luciferin is then measured by luminescence after the addition of a luciferase detection reagent. Luciferin-PPXE concentration in the assay was equal to its KM for CYP3A4. Inhibitors and some substrates limit the production of luciferin, and decrease measured luminescence.
NCGC Assay Protocol Summary:
Two uL of enzyme and substrate mix (final concentrations: 20nM CYP3A4, 25uM Luciferin-PPXE, 200mM KPO4) were dispensed into a white, solid bottom 1536-well microtiter plate. 23nL of compound was transferred by a pin tool. The plate was incubated at RT for 10 min. Two uL of an NADPH regeneration solution (Promega supplied reagent) was dispensed and the reaction was allowed to continue for 60 min at RT. Then the reaction was stopped by reconstituted luciferin detection buffer. After another 20 min of incubation the plate was read on the ViewLux (Perkin Elmer) at 60 sec exposure and 2x2 binning. This protocol was carried out with Promega-Glo reagents and further information can be found at http://www.promega.com/tbs/tb325/tb325.pdf. Data were normalized to the to AC100 inhibition (57 uM ketoconazole).
Keywords: P450, CYP3A4, Luciferase, MLSMR, MLSCN, NIH Roadmap, qHTS, NCGC
In general terms: qHTS replaces the single test concentration by a dilution series.
As for `COc1ccc(Oc2ncc3nc(C)c(=O)n(-c4ccc(OC)cc4)c3n2)cc1`, the Potency was 3.98 µM (active).
Still for that read-out and setting: the figure for `CS(=O)(=O)Nc1cccc(-c2nc(NCc3cccnc3)c3ccccc3n2)c1` is 2 µM (active).
Regarding `CCC(Cl)CC(Cl)C(Cl)C(Cl)C(Cl)C(C)Cl` (stereo not given), the Potency entry is “inactive”.
Same read-out and setting: the figure for `Cc1ccccc1N1CCN(S(=O)(=O)C[C@@]23CC[C@H](C[C@H]2NC(=O)[C@@H](N)CCS(C)(=O)=O)C3(C)C)CC1` is 3.16 µM (active).
The same measure, in the same setting: the entry for `CCCCNCC` is “inactive”.
As for `CC(=O)OCC(=O)[C@]12OC(C)(C)O[C@@H]1C[C@H]1[C@H]3CC=C4C[C@@H](O)CC[C@]4(C)[C@H]3CC[C@]12C`, the activity change, negative = inhibition was 69.9% [at 11.4 µM].
On to `Cc1cc(=O)oc2cc(O)cc(O)c12`, for which the Potency is 6.31 µM (active).
On to `Nc1nc(SCCc2ccccc2)c2[nH]cnc2n1`, for which the Potency was 2.51 µM (active).
The same measure, in the same setting: the figure for `NCCSc1nc2ccccc2s1` is 3.16 µM (active); for `O=c1c(-c2ccccc2)nc2cnc(N3CCNCC3)nc2n1Cc1ccc(F)cc1` it is 3.16 µM (active); for `O=C(C[C@@H]1C=Cc2ccccc2N1C(=O)c1ccccc1)c1ccccc1` it is 3.98 µM (active).
On the same count and under the same terms, the figure for `Cn1c(Sc2ccc(-c3cccnc3)n2C)ccc1-c1cccnc1` is 0.631 µM (active); for `CC(C)N1CCN(c2ccncc2S(=O)(=O)N2CCCCC2)CC1` it is 3.16 µM (active); for `COc1ccc([C@@H](Nc2ncccn2)c2cc3c(cc2O)OCO3)cc1` it is 2.51 µM (active).
With `Brc1ccc(-c2ccccc2)cc1`, the Potency result was “inactive”.
Same read-out and setting: the entry for `O=[N+]([O-])c1ccccc1Nc1ccccc1` is “inactive”.
The same measure, in the same setting: the figure for `O=C(O)CCc1nc(-c2ccccc2-n2cccc2)no1` is 2.51 µM (active); for `NC(=O)Nc1nc2ccccc2[nH]1` it is “inactive”.
The same measure, in the same setting: the figure for `c1ccc2sc(SCSc3nc4ccccc4s3)nc2c1` is 3.16 µM (active); for `COc1ccccc1CCn1c(=O)c(-c2ccccc2)nc2cncnc21` it is 3.98 µM (active).
With `Cc1cc(N2CCOCC2)nc2ccc(Cc3ccc4nc(N5CCOCC5)cc(C)c4c3)cc12`, the activity change, negative = inhibition was 91.2% [at 11.4 µM].
For the molecule `CC(C)CO[C@H](c1ccc2c(c1)OCO2)[C@H](C)Br`, the Potency was 3.16 µM (active).
On the same count and under the same terms, the figure for `CN[C@@H](c1ccncc1)[C@@H](NC)c1ccncc1` is 5.01 µM (active).
`Cc1c(N)cccc1Cl`: the Potency result was “inactive”.
Turning to `C[C@](O)(c1ccccc1)c1nccc2ccccc12`, the activity change, negative = inhibition was 49.6% [at 11.4 µM].
Consider `O=C(c1cc(C(F)(F)F)cc(C(F)(F)F)c1)N1CCC[C@@]2(CCN(Cc3ccccc3)C2)C1`, for which the Potency is 5.01 µM (active).
For `COc1ccc(C[C@@H]2C(=O)N[C@H](C)C(=O)N(C)[C@@H]3Cc4ccc(cc4)Oc4cc(ccc4O)C[C@H](C(=O)N[C@@H](C)C(=O)N[C@H](C)C(=O)N2C)N(C)C3=O)cc1`, the Potency is 3.98 µM (active).
Consider `Cc1c2cnccc2c(C)c2c1c1ccccc1n2CCOC(=O)c1ccccc1`, for which the Potency is 0.631 µM (active).
In the case of `Cc1cccnc1`, the Potency result is “inactive”.
With `Cn1c(=O)c2[nH]c(SCc3ccccn3)nc2n(C)c1=S`, the Potency was 3.98 µM (active).
Same read-out and setting: the entry for `CCCCCCc1ccc(-c2ccc(C#N)cc2)cc1` is “inactive”; for `O=C(O)c1cc(N=Nc2ccc([N+](=O)[O-])cc2)ccc1O` it is “inactive”.
Regarding `CC(C)S`, the Potency result is “inactive”.
With `N=C(N)SCCN1CCCCC1`, the activity change, negative = inhibition is -31.7% [at 11.4 µM].
As to `Nc1ccc(N)c(Cl)c1`, the Potency was 10 µM (active).
On to `O=C1c2ccccc2C(O)(O)[C@@]1(O)[C@]1(O)C(=O)c2ccccc2C1(O)O`, for which the activity change, negative = inhibition is 11.5% [at 11.4 µM].
For the molecule `CC(=O)c1ccc(Cl)c(Cl)c1Cl`, the Potency entry was “inactive”.
Turning to `O=c1c(CCc2ccccc2)nc2cnc(Oc3cccc(Cl)c3)nc2n1C[C@H]1CCCO1`, the Potency was 0.501 µM (active).
For `Cc1cc2c(cc1C)NC1=C(N2)O[C@H](c2c[nH]c3ccc(COc4ccccc4)cc23)C1=O`, the Potency is 3.98 µM (active).
`CCNc1ncc2nc(CCc3ccccc3)c(=O)n(-c3ccc(OC)cc3)c2n1`: the Potency is 6.31 µM (active).
